Assay results as given in PubChem BioAssay.
Activity calls are given as the source filed them.

Key:
[1] = test system: Plasmodium falciparum Sir2 (PF13_0152, Sir2A); assay: Plasmodium falciparum Sir2A binding compounds – biochemical, small-molecule microarray, 635 nm fluorescence, primary screen (AID 1098); conditions: fluorescence 635 nm, higher = more signal;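 note: score merges spot fluorescence intensity with its signal-to-noise ratio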
[2] = probe aDKK1 binding to arrayed compounds – biochemical, biotinylated probe, 635/667 nm fluorescence, primary screen (AID 1099); conditions: small-molecule microarray, higher = more signal;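 note: score merges 667nm spot fluorescence with signal to noise across triplicate slides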
[3] = probe aCHRDL2 binding to arrayed compounds – biochemical, biotinylated probe, 635/667 nm fluorescence, primary screen (AID 1100); conditions: small-molecule microarray, higher = more signal
[4] = change in splice reporter luminescence, either direction, cell-based, HEK293, spliceosome inhibition project, primary screen (AID 1101); conditions: HEK293 splicing luciferase reporter, 24 h, higher = more signal, called active from +8 up or from −8 down;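 note: HEK293 cells carrying a splicing-competent luciferase reporter gene; test concentration not given here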
[5] = target: Fibroblast growth factor 10 (Homo sapiens) (UniProt O15520); assay: compounds binding fibroblast growth factor 10 – biochemical, small-molecule microarray, 635 nm fluorescence, primary screen (AID 1102); conditions: FGF10 binding, fluorescence 635 nm, higher = more signal
Chain of Fibroblast growth factor 10 (Homo sapiens) (O15520 whole entry, looked up): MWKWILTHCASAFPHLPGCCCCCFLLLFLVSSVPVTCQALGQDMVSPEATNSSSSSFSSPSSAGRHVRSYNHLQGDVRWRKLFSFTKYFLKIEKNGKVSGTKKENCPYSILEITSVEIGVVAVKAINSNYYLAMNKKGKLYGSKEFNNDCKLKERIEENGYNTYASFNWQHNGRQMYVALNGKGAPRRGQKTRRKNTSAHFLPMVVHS

[6] = test system: glycogen synthase kinase-3 (GSK3A per assay name; protocol says GSK3B); assay: compounds binding glycogen synthase kinase-3 – biochemical, small-molecule microarray, 635 nm fluorescence, GSK3A, primary screen (AID 1103); conditions: fluorescence 635 nm, higher = more signal; note: the record names both GSK3A and GSK3B
[7] = target: Epidermal growth factor receptor (Homo sapiens) (UniProt P00533); assay: compounds binding epidermal growth factor receptor – biochemical, small-molecule microarray, 635 nm fluorescence, primary screen (AID 1104); conditions: EGFR binding, higher = more signal;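 note: score merges 667 nm emission intensity with spot signal to noise over triplicate slides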
Chain of Epidermal growth factor receptor (Homo sapiens) (P00533 whole entry, looked up): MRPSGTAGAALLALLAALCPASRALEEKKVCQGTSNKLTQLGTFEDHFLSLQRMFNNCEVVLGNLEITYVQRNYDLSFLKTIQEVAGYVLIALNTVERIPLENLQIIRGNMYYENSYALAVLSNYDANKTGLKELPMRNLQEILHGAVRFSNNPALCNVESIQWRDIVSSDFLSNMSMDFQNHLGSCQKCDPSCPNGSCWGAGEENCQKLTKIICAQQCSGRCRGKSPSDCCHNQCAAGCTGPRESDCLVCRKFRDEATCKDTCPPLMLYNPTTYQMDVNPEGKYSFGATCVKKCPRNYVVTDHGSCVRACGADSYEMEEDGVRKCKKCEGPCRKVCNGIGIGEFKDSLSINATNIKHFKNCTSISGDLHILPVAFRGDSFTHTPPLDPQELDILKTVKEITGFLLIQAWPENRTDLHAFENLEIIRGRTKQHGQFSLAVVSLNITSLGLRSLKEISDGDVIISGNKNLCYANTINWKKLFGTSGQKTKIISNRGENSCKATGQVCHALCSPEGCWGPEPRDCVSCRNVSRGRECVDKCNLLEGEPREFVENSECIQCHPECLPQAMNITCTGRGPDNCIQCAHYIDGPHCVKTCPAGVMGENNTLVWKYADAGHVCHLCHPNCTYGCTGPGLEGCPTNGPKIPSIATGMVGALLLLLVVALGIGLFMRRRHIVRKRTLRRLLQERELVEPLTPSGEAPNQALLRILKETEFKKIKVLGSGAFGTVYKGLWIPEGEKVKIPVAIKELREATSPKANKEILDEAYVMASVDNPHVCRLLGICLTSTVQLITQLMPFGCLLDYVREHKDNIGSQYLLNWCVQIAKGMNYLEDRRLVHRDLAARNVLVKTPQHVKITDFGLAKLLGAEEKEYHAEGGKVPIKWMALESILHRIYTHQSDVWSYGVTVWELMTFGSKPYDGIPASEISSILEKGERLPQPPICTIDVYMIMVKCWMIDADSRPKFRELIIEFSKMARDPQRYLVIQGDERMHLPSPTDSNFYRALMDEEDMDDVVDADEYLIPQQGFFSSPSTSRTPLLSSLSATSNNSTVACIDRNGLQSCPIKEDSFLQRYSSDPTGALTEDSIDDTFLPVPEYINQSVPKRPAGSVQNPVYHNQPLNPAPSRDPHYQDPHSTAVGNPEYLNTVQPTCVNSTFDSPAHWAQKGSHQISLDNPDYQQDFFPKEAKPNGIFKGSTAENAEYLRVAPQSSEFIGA

[8] = target: Follistatin-related protein 3 (Homo sapiens) (UniProt O95633); assay: compounds binding follistatin-related protein 3 – biochemical, small-molecule microarray, 635 nm fluorescence, primary screen (AID 1105); conditions: FSTL3 binding, higher = more signal;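 note: score merges emission near 667 nm and signal to noise per printed spot across three slides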
Chain of Follistatin-related protein 3 (Homo sapiens) (O95633 whole entry, looked up): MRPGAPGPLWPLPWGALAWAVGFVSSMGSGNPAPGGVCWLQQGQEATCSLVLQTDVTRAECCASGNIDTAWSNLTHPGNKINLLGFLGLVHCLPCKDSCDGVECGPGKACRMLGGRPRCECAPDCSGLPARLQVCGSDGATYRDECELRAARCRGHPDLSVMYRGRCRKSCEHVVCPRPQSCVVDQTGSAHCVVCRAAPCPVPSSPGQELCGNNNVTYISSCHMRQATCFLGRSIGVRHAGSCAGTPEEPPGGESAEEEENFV

[9] = target: Dickkopf-related protein 1 (Homo sapiens) (UniProt O94907); assay: small molecules binding DKK1 protein – biochemical, small-molecule microarray, 635 nm fluorescence scan, primary screen (AID 1106); conditions: higher = more signal;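 note: score merges emission near 667 nm with signal to noise over three replicate slides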
Chain of Dickkopf-related protein 1 (Homo sapiens) (O94907 whole entry, looked up): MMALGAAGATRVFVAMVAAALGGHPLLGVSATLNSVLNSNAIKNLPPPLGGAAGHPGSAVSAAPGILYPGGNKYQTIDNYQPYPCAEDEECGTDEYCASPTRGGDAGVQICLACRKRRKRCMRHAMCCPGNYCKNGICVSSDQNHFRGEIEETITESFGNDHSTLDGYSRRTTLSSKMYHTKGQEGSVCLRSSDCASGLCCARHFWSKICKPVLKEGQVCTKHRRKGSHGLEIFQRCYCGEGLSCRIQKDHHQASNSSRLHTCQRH

[10] = test system: Inhibin beta A chain (activin A); assay: small molecules binding activin A – biochemical, small-molecule microarray, 635 nm fluorescence scan, primary screen (AID 1107); conditions: INHBA, higher = more signal;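 note: mouse activin A protein probed at 4.33 µg/mL on printed slides; score merges bound-protein fluorescence near 667 nm with spot signal-to-noise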
[11] = test system: Human papillomavirus type 1a protein E7 (residues 44-93); assay: small molecules binding HPV E7 44-93 – biochemical, small-molecule microarray, residues 44-93, 635 nm fluorescence, primary screen (AID 1108); conditions: fluorescence 635 nm, higher = more signal;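 note: E7 fragment applied at 1 µg/mL in TBST for 1 h at 4 C; score combines spot fluorescence with its signal to noise ratio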
[12] = hepatitis C replication reporter changes, two-sided – Huh7 cells, luciferase reporter, HCV replication inhibitor project, primary screen (AID 1109); conditions: Huh7 HCV replicon luciferase reporter, 48 h; higher = more signal;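 note: huh7 hepatoma cells harbouring a luciferase neomycin HCV replicon reporter; luciferase luminescence as measure of HCV replicon replication; test concentration not given here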
[13] = target: Left-right determination factor 2 (Homo sapiens) (UniProt O00292); assay: small molecules binding LEFTY2 protein – biochemical, small-molecule microarray, 635 nm fluorescence scan, primary screen (AID 1110); conditions: higher = more signal
Chain of Left-right determination factor 2 (Homo sapiens) (O00292 whole entry, looked up): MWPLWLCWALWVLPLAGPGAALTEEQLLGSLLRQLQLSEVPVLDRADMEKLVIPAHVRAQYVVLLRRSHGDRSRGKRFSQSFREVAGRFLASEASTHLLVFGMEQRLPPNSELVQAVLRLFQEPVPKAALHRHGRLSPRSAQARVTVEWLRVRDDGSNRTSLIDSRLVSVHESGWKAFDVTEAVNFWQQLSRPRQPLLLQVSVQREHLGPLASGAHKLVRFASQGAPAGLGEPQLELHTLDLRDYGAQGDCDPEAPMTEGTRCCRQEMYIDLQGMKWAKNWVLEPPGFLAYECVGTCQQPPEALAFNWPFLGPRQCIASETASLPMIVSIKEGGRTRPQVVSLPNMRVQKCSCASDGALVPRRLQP

[14] = target: Calmodulin-1 (Homo sapiens) (UniProt P0DP23); assay: small molecules binding calmodulin-1 with EGTA – biochemical, small-molecule microarray, Cy5-labelled CALM1, profiling panel (AID 1111); conditions: Cy5-CALM1 binding fluorescence, higher = more signal;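 note: labelled calmodulin applied in Tris saline Tween buffer holding calcium plus EGTA and DTT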
[15] = target: Calmodulin-1 (Homo sapiens) (UniProt P0DP23); assay: small molecules binding Ca-loaded calmodulin-1 – biochemical, small-molecule microarray, Cy5-labelled CALM1, plus calcium, artefact control for SMM control-protein annotation, profiling panel (AID 1112); conditions: Cy5-CALM1 binding fluorescence, higher = more signal;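 note: score merges spot fluorescence with signal to noise from triplicate slides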
[16] = probe aWnt5a binding to arrayed compounds – biochemical, biotinylated probe, 635/667 nm fluorescence, primary screen (AID 1113); conditions: small-molecule microarray, higher = more signal;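 note: score merges 667 nm fluorescence intensity with signal-to-noise per printed feature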
[17] = probe aShh binding to arrayed compounds – biochemical, biotinylated probe, 635/667 nm fluorescence, primary screen (AID 1114); conditions: small-molecule microarray, higher = more signal;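 note: probe is biotin-labelled aShh protein from a stem cell growth factor screen; measures binding of labelled protein to compounds printed on the slide; score merges feature fluorescence at 667 nm with signal-to-noise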
[18] = probe aNog binding to arrayed compounds – biochemical, biotinylated probe, 635/667 nm fluorescence, primary screen (AID 1115); conditions: small-molecule microarray, higher = more signal;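 note: probe is biotinylated aNog protein used at 0.15 µg/mL for 1 h at 4 C; z-score combines 667 nm fluorescence of each spot with its signal to noise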
[19] = target: Torsin-1A-interacting protein 1 (Homo sapiens) (UniProt Q5JTV8); assay: compound microarray binding of lysate hLAP1 – cell lysate, small-molecule microarray, COS7 lysate, 635/667 nm fluorescence, primary screen (AID 1116); conditions: 635 nm fluorescence, higher = more signal
Chain of Torsin-1A-interacting protein 1 (Homo sapiens) (Q5JTV8 whole entry, looked up): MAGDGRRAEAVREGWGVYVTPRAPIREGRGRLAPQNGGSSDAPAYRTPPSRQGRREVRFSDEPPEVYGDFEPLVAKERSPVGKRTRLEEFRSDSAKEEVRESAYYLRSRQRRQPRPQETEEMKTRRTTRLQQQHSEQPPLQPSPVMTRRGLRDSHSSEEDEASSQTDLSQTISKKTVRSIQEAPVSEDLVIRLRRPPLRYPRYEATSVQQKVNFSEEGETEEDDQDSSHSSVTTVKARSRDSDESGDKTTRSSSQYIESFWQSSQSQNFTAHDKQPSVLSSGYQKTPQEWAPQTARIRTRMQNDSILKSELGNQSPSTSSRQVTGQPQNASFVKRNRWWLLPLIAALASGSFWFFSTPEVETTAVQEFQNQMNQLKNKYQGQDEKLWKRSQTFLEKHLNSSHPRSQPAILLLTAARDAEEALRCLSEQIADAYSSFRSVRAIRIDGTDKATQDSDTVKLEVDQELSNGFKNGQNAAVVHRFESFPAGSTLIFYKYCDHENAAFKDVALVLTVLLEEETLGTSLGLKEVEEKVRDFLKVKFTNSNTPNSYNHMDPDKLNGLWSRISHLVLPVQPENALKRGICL

[20] = target: Alpha-bungarotoxin (Bungarus multicinctus) (UniProt P60615); assay: compounds binding labelled alpha-BTX control protein – biochemical, small-molecule microarray, Alexa647 label, 635/667 nm fluorescence, artefact control for SMM control protein annotation, profiling panel (AID 1117); conditions: alpha-BTX-A647 binding fluorescence, higher = more signal
Chain of Alpha-bungarotoxin (Bungarus multicinctus) (P60615 whole entry, looked up): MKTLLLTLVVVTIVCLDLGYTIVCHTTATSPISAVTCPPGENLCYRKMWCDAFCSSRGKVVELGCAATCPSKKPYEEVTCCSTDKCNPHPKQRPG

Cc1ccc(S[C@]2(C(=O)NCCN3CCOCC3)CC(=O)N(Cc3cc(C(F)(F)F)cc(C(F)(F)F)c3)[C@@H]2c2ccc(CO)cc2)cc1
composite z-score [1]: 1.71
composite z-score [2]: 0.523
composite z-score [3]: 0.866
z-score [4]: -0.688 (inactive)
composite z-score [5]: -0.703
composite z-score [6]: -1.45
composite z-score [7]: -1.19
composite z-score [8]: -1.15
composite z-score [9]: -1.05
composite z-score [10]: 0.156
composite z-score [11]: -0.233
z-score [12]: -0.429
composite z-score [13]: -1.13
composite z-score [14]: -0.411
composite z-score [15]: -0.132
composite z-score [16]: -0.175
composite z-score [17]: -0.153
composite z-score [18]: 0.455
composite z-score [19]: -0.998
composite z-score [20]: -0.842

C=CC[C@]1(C(=O)N(C)C)N=C(c2ccc(OCCCO)cc2)O[C@H]1c1ccccc1CN=[N+]=[N-]
composite z-score [1]: 1.27
composite z-score [2]: 1.68
composite z-score [3]: 1.09
z-score [4]: -0.0363 (inactive)
composite z-score [5]: 0.698
composite z-score [6]: 1.32
composite z-score [7]: 0.0528
composite z-score [8]: 0.513
composite z-score [9]: 0.328
composite z-score [10]: 1.43
composite z-score [11]: 0.923
z-score [12]: -2.44
composite z-score [13]: 0.447
composite z-score [14]: 2.17
composite z-score [15]: 1.17
composite z-score [16]: 0.0324
composite z-score [17]: -0.174
composite z-score [18]: 1.24
composite z-score [19]: 1.92
composite z-score [20]: 1.58

Cc1ccc(S[C@]2(C(=O)NC3CC3)CC(=O)N(Cc3ccccc3C(F)(F)F)[C@@H]2c2ccc(CO)cc2I)cc1
composite z-score [1]: 1.64
composite z-score [2]: 0.913
composite z-score [3]: 1.1
z-score [4]: -2.01 (inactive)
composite z-score [5]: -0.28
composite z-score [6]: -0.0828
composite z-score [7]: -0.385
composite z-score [8]: -0.292
composite z-score [9]: -0.425
composite z-score [10]: 1.72
composite z-score [11]: 0.33
z-score [12]: -1.55
composite z-score [13]: -0.659
composite z-score [14]: 0.514
composite z-score [15]: 1.14
composite z-score [16]: -0.124
composite z-score [17]: 0.188
composite z-score [18]: 0.568
composite z-score [19]: 0.955
composite z-score [20]: 0.0637

COCCOC(=O)N1C(=O)[C@@]2(c3ccccc31)[C@H](C(=O)Nc1nc3ccccc3s1)[C@H]1C(=O)O[C@H](c3ccccc3)[C@H](c3ccccc3)N1[C@@H]2c1ccc(O)cc1
composite z-score [1]: 1.05
composite z-score [2]: 0.356
composite z-score [3]: 0.361
z-score [4]: -1.56 (inactive)
composite z-score [5]: 0.998
composite z-score [6]: 1.29
composite z-score [7]: 0.534
composite z-score [8]: 0.775
composite z-score [9]: 0.709
composite z-score [10]: 0.927
composite z-score [11]: 1.1
z-score [12]: -2.04
composite z-score [13]: 1.02
composite z-score [14]: 1.74
composite z-score [15]: 1.07
composite z-score [16]: 0.0044
composite z-score [17]: 0.489
composite z-score [18]: 0.134
composite z-score [19]: 0.94
composite z-score [20]: 2.07

COCCCN1C(=O)[C@@]2(Cc3ccccc31)c1ccccc1C(=O)N(Cc1ccccc1Cl)[C@H]2c1ccc(CO)cc1
composite z-score [1]: -0.482
composite z-score [2]: 0.337
composite z-score [3]: 0.775
z-score [4]: -0.471 (inactive)
composite z-score [5]: -0.129
composite z-score [6]: -0.542
composite z-score [7]: -0.406
composite z-score [8]: -0.397
composite z-score [9]: -0.685
composite z-score [10]: 1.04
composite z-score [11]: -0.199
z-score [12]: -0.326
composite z-score [13]: -0.222
composite z-score [14]: -0.217
composite z-score [15]: -0.12
composite z-score [16]: 0.0044
composite z-score [17]: -0.0066
composite z-score [18]: 0.206
composite z-score [19]: 0.167
composite z-score [20]: -0.342

COCCCNC(=O)[C@@]1(Cc2ccccc2)N=C(c2ccc(OCCCO)cc2)O[C@H]1c1ccccc1N=[N+]=[N-]
composite z-score [1]: 0.481
composite z-score [2]: 1.22
composite z-score [3]: 1.19
z-score [4]: -1.3 (inactive)
composite z-score [5]: 1.2
composite z-score [6]: 1.24
composite z-score [7]: -0.176
composite z-score [8]: 0.176
composite z-score [9]: 0.101
composite z-score [10]: 1.31
composite z-score [11]: 0.175
z-score [12]: -2.59
composite z-score [13]: -0.151
composite z-score [14]: 1.05
composite z-score [15]: 0.945
composite z-score [16]: 0.115
composite z-score [17]: 1.02
composite z-score [18]: 0.805
composite z-score [19]: 0.948
composite z-score [20]: 1.35

C=C(C(=O)CC[C@H](OC(C)=O)c1ccc(CO)o1)C(C)C
composite z-score [1]: 1.73
composite z-score [2]: -0.272
composite z-score [3]: -0.476
z-score [4]: -1.4 (inactive)
composite z-score [5]: 0.0843
composite z-score [6]: 0.626
composite z-score [7]: -0.986
composite z-score [8]: -0.144
composite z-score [9]: 0.24
composite z-score [10]: 0.0011
composite z-score [11]: -0.559
z-score [12]: -1.52
composite z-score [13]: -0.586
composite z-score [14]: -0.579
composite z-score [15]: -0.758
composite z-score [16]: -0.096
composite z-score [17]: 0.0048
composite z-score [18]: -0.309
composite z-score [19]: 1.15
composite z-score [20]: -0.292

COc1ccc([Si](C)(C)[C@H]2[C@H](CC(=O)N(CCO)Cc3ccccc3)O[C@@]3(C(=O)N(Cc4ccc(N5CCC5=O)cc4)c4ccccc43)[C@@H]2C)cc1
composite z-score [1]: 0.811
composite z-score [2]: 0.0433
composite z-score [3]: 0.4
z-score [4]: -0.439 (inactive)
composite z-score [5]: -0.802
composite z-score [6]: -0.39
composite z-score [7]: -0.443
composite z-score [8]: -0.155
composite z-score [9]: 0.183
composite z-score [10]: 0.577
composite z-score [11]: -0.403
z-score [12]: -3.87
composite z-score [13]: 0.271
composite z-score [14]: 0.0311
composite z-score [15]: 0.705
composite z-score [16]: -0.187
composite z-score [17]: 0.0434
composite z-score [18]: -0.231
composite z-score [19]: 1.25
composite z-score [20]: 1.33

CCCCCN1CC=CC23O[C@@H]4/C=C\CCC(C)OC(=O)C4[C@H]2C(=O)N(CCO)[C@@H]3C1=O (stereo not given in full)
composite z-score [1]: 1.3
composite z-score [2]: -0.205
composite z-score [3]: 0.791
z-score [4]: -0.688 (inactive)
composite z-score [5]: -0.825
composite z-score [6]: -0.413
composite z-score [7]: -1.81
composite z-score [8]: -1.13
composite z-score [9]: -1.2
composite z-score [10]: 1.57
composite z-score [11]: 0.408
z-score [12]: 0.382
composite z-score [13]: -1.43
composite z-score [14]: -0.659
composite z-score [15]: -0.295
composite z-score [16]: -0.176
composite z-score [17]: -0.279
composite z-score [18]: 0.552
composite z-score [19]: -0.0418
composite z-score [20]: -1.7

O=C(NC1CC1)[C@@H]1c2ccccc2C(=O)N(Cc2ccccc2C(F)(F)F)[C@H]1c1ccc(CO)cc1
composite z-score [1]: 0.271
composite z-score [2]: 0.561
composite z-score [3]: 0.341
z-score [4]: -0.0246 (inactive)
composite z-score [5]: 0.554
composite z-score [6]: 1.27
composite z-score [7]: 0.388
composite z-score [8]: 0.471
composite z-score [9]: 0.113
composite z-score [10]: 0.708
composite z-score [11]: 1.06
z-score [12]: -0.639
composite z-score [13]: 0.319
composite z-score [14]: 0.64
composite z-score [15]: 0.585
composite z-score [16]: -0.0977
composite z-score [17]: 0.172
composite z-score [18]: 0.0272
composite z-score [19]: 0.714
composite z-score [20]: 0.353

C=C(COC)/C(=C/C[C@H](OC(C)=O)c1cccc(OCCO)c1)c1cc(C(=O)OC)ccc1OC
composite z-score [1]: 0.84
composite z-score [2]: 0.0919
composite z-score [3]: -0.143
z-score [4]: -4.8 (inactive)
composite z-score [5]: 1.21
composite z-score [6]: 0.656
composite z-score [7]: 0.0086
composite z-score [8]: 1.33
composite z-score [9]: 1.47
composite z-score [10]: 0.981
composite z-score [11]: -0.109
z-score [12]: -4.08
composite z-score [13]: 0.38
composite z-score [14]: -0.547
composite z-score [15]: -0.377
composite z-score [16]: -0.0556
composite z-score [17]: -0.0146
composite z-score [18]: -0.201
composite z-score [19]: 0.188
composite z-score [20]: -0.284
